Source: PubChem (National Center for Advancing Translational Sciences (NCATS))
Most compounds without a hit are left out; they make up all but 5.9% or so of the library.
TGFb inhibitor – inhibitors of TGF-b signaling. HepG2 CAGA-GFP TGF-b/SMAD3 reporter, GFP fluorescence, 18 h; TGF-beta stimulated, 500 pg/mL final. Potency, µM (doses to about 46.1 µM), without a hit: at the highest dose activity, negative = inhibition, hits mostly inhibitors. 410,000 tested, 1.2% active; note: % is set by controls: 0 for no effect and ±100 for the full control effect; nearly all actives have a fitted effect of over 65% in size
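Inhibition was scored as loss of TGF-beta-induced (500 pg/mL final, 18 hours, 37 degrees C) GFP in HEPG2 cells carrying a CAGA-GFP reporter, in DMEM with 1% FBS. Well GFP was summed per cell; Activity was normalised to unstimulated and stimulated DMSO wells, then concentration-response fitting.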
KB-3-1 tox – kills parental KB-3-1 adenocarcinoma cells. Potency, µM (top dose mostly 46.1 µM), actives largely listed as cytotoxic. KB-3-1 viability, CellTiter-Glo ATP luminescence, 72 h. 400,000 tested, 1.4% active; note: % is set by controls: 0 for no effect and ±100 for the full control effect; nearly all actives have a fitted effect of over 60% in size
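Luminescent ATP read-out (CellTiter-Glo) measures survival of drug-naive KB-3-1 cells after 72 h compound exposure at 37 °C. Titration series was screened from lowest to highest concentration, with DMSO vehicle plates as background controls.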
KB-V1 MDR tox – KB-V1 MDR subline cytotoxicity | Potency, µM (highest dose often 46.1 µM), usual class: cytotoxic | AID 1347076 | 400,000 tested, 3.4% active | KB-V1 MDR cells viability, CellTiter-Glo, 72 h; note: % is set by controls: 0 for no effect and ±100 for the full control effect; nearly all actives have a fitted effect of over 60% in size
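Cytotoxicity via CellTiter-Glo luminescence after 72 h compound exposure at 37 degrees C. Cells: drug-selected KB-V1 line, DMEM phenol-red free plus 10% FBS. Compounds tested at multiple concentrations; normalized data fitted to concentration-effect curves.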
HepG2 viability – counter-screen for TGF-b inhibitors: cytotoxicity in HepG2 cells; HepG2 CAGA-GFP viability, ATP luminescence, 18 h; AID 588856; 410,000 tested, 0.76% active; Potency, µM (top dose mostly 46.1 µM), inactives show at the top dose activity change, negative = cytotoxicity, hits mostly cytotoxic
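CellTiter-Glo luminescence gave cytotoxicity after 18 hours at 37 degrees C. The cells were HepG2 CAGA-GFP in 1% FBS DMEM, stimulated with 500 pg/mL TGF-beta after compound addition. %Activity was normalised to no-cell wells (complete cell-killing) and DMSO (no toxicity), and curves were fitted and classified.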
ATXN viability – cell viability loss in ATXN counter-screen | S2 cells (HEK-293 line with an ATXN2-luciferase reporter) viability, CellTiter-Fluor protease fluorescence, 24 h | Potency, µM (titrated, usually from 56.7 µM), actives largely listed as cytotoxic | 400,000 tested, 0.49% active; note: nearly all actives have a fitted effect of over 40% in size
ATXN2 expr inh – ATXN2 expression inhibition; AID 1745845; 360,000 tested, 0.72% active; Potency, µM (doses to about 57 µM), for inactives: at the top dose activity change, negative = inhibition, usual class: inhibitors; HEK-293 ATXN2-luciferase reporter, luminescence, 24 h; note: % is set by controls: 0 for no effect and ±100 for the full control effect; nearly all actives have a fitted effect of over 55% in size
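ATXN2-luciferase reporter cells (luciferase flanked by upstream and downstream ATXN2 gene portions) were treated 24 h at 37 °C with compounds at up to 57 uM. SteadyGlo luminescence gave expression; GF-AFC fluorescence gave viability.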
Starred values were filed as active, the others as inactive; i = inactive; ? = inconclusive; . = not tested or not shown; ! = a repeat was not active. Calls come from the whole dose curve; as a rule, active = well fitted curve in the direction sought with a large enough effect; inconclusive = small, poorly fitted or top-dose-only effect, or another doubt; inactive = no such curve, though single readings can be large; an effect the other way counts as inactive or inconclusive. Potency is the fitted concentration of half-maximal effect.

SMILES | TGFb inhibitor | KB-3-1 tox | KB-V1 MDR tox | HepG2 viability | ATXN viability | ATXN2 expr inh
O=C(c1cccc(N2C(=O)C3C4C=CC(C4)C3C2=O)c1)N1CCN(c2ccc(F)cc2)CC1 (stereo not given) | -12% | i | i | 3% | i | 1%
O=C(O)[C@@H](c1ccc(OCc2ccc3ccccc3n2)cc1)C1CCCC1 | . | . | . | . | . | 28%
CCCn1c(=O)[nH]c(=O)c2c1nc(-c1ccccc1OC(F)F)n2CCOC | 8% | i | 18µM* | -4% | i | 0%
CC(C)C(OC(=O)CN1C(=O)COc2ccccc21)C(=O)NC1CCCCC1 (stereo not given) | 0% | i | ? | 8% | . | -15%
Cc1cc(S(=O)(=O)Nc2ccc3oc4c(c3c2)CCCC4)ccc1Cl | 16µM* | i | i | -98% | ? | ?
OCCN1CCN(C2Cc3cc(Cl)ccc3Sc3ccc(Cl)cc32)CC1 (stereo not given) (tested in a mixture with another compound) | ? | ? | ? | 10µM* | ? | ?
Cc1cc(C)n(CCC(=O)N/N=C/c2ccc(O)cc2O)n1 | -7% | i | i | -49% | i | ?
Cc1cc(C)c(S(=O)(=O)N2CCN(C(=O)c3c(C)nn(-c4ccccc4)c3Cl)CC2)c(C)c1 | -53% | ? | 5.2µM* | -9% | i | -12%
CCOc1ccc(-c2nnc3ccc(SCC(=O)NCc4ccco4)nn23)cc1 | 35% | i | 16µM* | -7% | i | -8%
Cc1cc(C)cc(N2CCn3c2nc2c3c(=O)n(Cc3ccc(Cl)cc3)c(=O)n2C)c1 | 4% | . | . | -8% | . | .
CCN(CC)C(=O)[C@H]1C[C@H](CC(=O)NC/C=C(\C)CCC=C(C)C)C(=O)N2CCc3c([nH]c4ccc(Cl)cc34)[C@]12C | ? | ? | i | -3% | i | -3%
O=C(N/N=C\c1ccc(Sc2ccccn2)o1)c1cccc(Br)c1 | 1% | i | 23µM* | -23% | i | -4%
C=CCc1ccc(OCC(O)CN2CCN(Cc3ccc(Cl)cc3)CC2)c(OC)c1 (stereo not given) | ? | 23µM* | ? | -62% | ? | -16%
C/C(=N\NC(=O)c1cc(-c2cccc(OC(C)C)c2)nc2ccccc12)c1cccnc1 | 1% | i | i | -29% | i | -20%
O=C(CSc1nnc(NC2CCCCC2)s1)Nc1ccc2c(c1)C(=O)c1ccccc1C2=O | 1% | i | i | -4% | ? | .
C[C@H]1CN([C@@H](C)CO)S(=O)(=O)c2ccc(C3=CCCC3)cc2O[C@@H]1CN(C)C(=O)C1CCCCC1 | ? | ? | i | -38% | 20µM* | ?
Cc1ccc(-c2nc3c4ccccc4[nH]c(=O)n3n2)cc1 | 4% | i | i | -4% | i | 57%
CCCCOc1ccc2c(c1)/C(=C(\C(Cl)=C(Cl)Cl)[N+](=O)[O-])N2 | 3% | ? | 21µM* | -18% | i | 5%
COc1cc(C(=O)Nc2c(C)cc(C)cc2C)c([N+](=O)[O-])cc1OC | 0% | i | 21µM* | 10% | ? | 9%
CCS(=O)(=O)c1ncc(Cl)c(C(=O)N2CCN(c3ccc(OC)cc3)CC2)n1 | . | . | . | 11µM* | . | .
Cc1ccc(Cn2c(Cc3ccccc3)nc3ccccc32)cc1 | ? | i | ? | 16µM*! | ? | ?
O=c1c2ccccc2sn1-c1ccc(S(=O)(=O)N2CCOCC2)cc1 | -26% | i | i | -20% | . | .
CC(C)CCn1nnc2sc(-c3ccccc3)cc2c1=O | 13% | i | i | 6% | i | 32%
CCCCN(CCCC)C(=O)CSc1nnc(-c2cc(OC)c(OC)c(OC)c2)o1 | 4% | ? | 13µM* | -11% | i | -21%
CC(C)Oc1ccc(C(CCN)C2CCCCC2)cc1 (stereo not given) | ? | ? | 16µM* | 11µM* | . | ?
SMILES | TGFb inhibitor | KB-3-1 tox | KB-V1 MDR tox | HepG2 viability | ATXN viability | ATXN2 expr inh
COc1ccc(-c2ccc(-c3nnn(CC(=O)N4CCOCC4)n3)cc2)cc1 | 3% | i | ? | -1% | i | 6%
COC(=O)c1ccc(NC(=O)C(c2ccccc2)N2Cc3ccccc3C2=O)cc1 (stereo not given) | ? | . | . | -18% | . | .
COc1ccc(C(CNC(=O)c2ccc(OCc3c(C)noc3C)cc2)N2CCCC2)cc1 (stereo not given) | 4% | ? | 1.5µM* | -24% | i | -10%
CC(C)NCC(O)Cn1c2c(c3ccccc31)CCc1c-2cnn1-c1ccccc1 (stereo not given) | ? | 16µM* | 21µM* | -101% | . | ?
O=C(CCCCCn1c(=S)[nH]c2cc3c(cc2c1=O)OCO3)N1CCN(C2CCCCC2)CC1 | ? | i | 21µM* | -52% | ? | ?
CC(=O)Nc1ccc(NC(=O)/C=C/c2ccc3c(c2)OCO3)cc1 | -20% | i | i | 0% | . | -3%
COc1cccc(NC(=O)CSc2nc3c(sc4ccccc43)c(=O)n2CCN(C)C)c1 | ? | i | i | -1% | i | -10%
CCC(c1nc2ccccc2c(=O)n1-c1nc2ccccc2s1)N1C(=O)c2ccccc2C1=O (stereo not given) | -1% | ? | 3.7µM* | -26% | i | -4%
CC(C)C(NC(=O)c1ccccc1)C(=O)OCc1cc([N+](=O)[O-])cc2c1OCOC2 (stereo not given) | -9% | i | i | -9% | i | .
CSCCC(NC(=O)C1CCCCC1)c1nc2ccccc2[nH]1 (stereo not given) | 14% | i | ? | -16% | i | -6%
COc1ccc(NC(=O)C2CCCCN2S(=O)(=O)c2ccc(F)cc2)c(OC)c1 (stereo not given) | -5% | i | 5.8µM* | 21% | i | -21%
O=C(c1c(F)cccc1F)N1CCCC(c2nc(-c3ccc(Cl)cc3)no2)C1 (stereo not given) | ? | 18µM* | ? | -34% | i | ?
CCCC1=NN2C(=N)/C(=C\c3cc(C)n(Cc4ccccc4)c3C)C(=O)N=C2S1 | ? | i | i | -27% | i | .
Cc1cc(C)c2oc(-c3cccc(NC(=O)c4ccc(Br)o4)c3)nc2c1 | -19% | i | i | -2% | i | 13%
C=CCn1c(=O)c(C(=O)Nc2ccc(C)cn2)c(O)c2ccccc21 | 26% | ? | 6.5µM* | 7% | i | .
Cc1ccccc1C(=O)Nc1ccc2nc3n(c(=O)c2c1)CCC3 | -7% | 6.5µM* | ? | -12% | i | 4%
Cc1ccc(C)c(CNC(=O)C2CCN(c3nc4ccccc4nc3C(F)(F)F)CC2)c1 | ? | i | i | -15% | i | 7%
